The supplement of paper PMC8728848
About 410 targets per protein were measured; listed, in parts, are those with the strongest signals and a random draw of the rest.

Assays:
Experiment in all cases: glycan array binding signal (z-score within array); higher = stronger binding
Settings in all cases: glycan notation: IUPAC condensed, linker removed
Fuc(a1-2)Gal(b1-3)GalNAc = molecular target: Fuc(a1-2)Gal(b1-3)GalNAc
How it was run: (§1)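 The binding signal is a Z-score computed within each array. Data were drawn from 3228 arrays in the Consortium for Functional Glycomics database, restricted to those with a known protein sequence. Scores were averaged over arrays of the same protein sequence at different concentrations or buffers, and over linkers, and negative values can be taken as non-binding.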

[1] = molecular target: Fuc(a1-2)Gal(b1-4)[Fuc(a1-3)]GlcNAc(b1-3)Gal(b1-4)[Fuc(a1-3)]GlcNAc
How it was run: as §1

Fuc(a1-2)GlcNAc = molecular target: Fuc(a1-2)GlcNAc
How it was run: as §1

[2] = molecular target: Fuc(a1-3)[Gal3S(b1-4)]GlcNAc
How it was run: as §1

[3] = molecular target: Gal(b1-3)[Fuc(a1-4)]GlcNAc(b1-3)Gal(b1-4)[Fuc(a1-3)]GlcNAc
How it was run: as §1

[4] = molecular target: Gal(b1-4)GlcNAc(b1-3)Gal(b1-4)[Fuc(a1-3)]GlcNAc(b1-3)Gal(b1-4)[Fuc(a1-3)]GlcNAc
How it was run: as §1

Gal3S(b1-4)Glc = molecular target: Gal3S(b1-4)Glc
How it was run: as §1

Gal3S(b1-4)GlcNAc6S = molecular target: Gal3S(b1-4)GlcNAc6S
How it was run: as §1

Gal3S6S(b1-4)GlcNAc6S = molecular target: Gal3S6S(b1-4)GlcNAc6S
How it was run: as §1

[5] = molecular target: GlcNAc(b1-2)Gal(b1-3)GalNAc
How it was run: as §1

Kdn(a2-3)Gal(b1-4)GlcNAc = molecular target: Kdn(a2-3)Gal(b1-4)GlcNAc
How it was run: as §1

Man(a1-3)[Man(a1-6)]Man = molecular target: Man(a1-3)[Man(a1-6)]Man
How it was run: as §1

[6] = molecular target: Neu5Ac(a2-3)Gal(b1-3)GalNAc6S
How it was run: as §1

[7] = molecular target: Neu5Ac(a2-3)Gal(b1-4)GlcNAc(b1-3)Gal(b1-4)GlcNAc
How it was run: as §1

[8] = molecular target: Neu5Ac(a2-6)Gal(b1-4)GlcNAc(b1-2)Man(a1-3)[Neu5Ac(a2-6)Gal(b1-4)GlcNAc(b1-2)Man(a1-6)]Man(b1-4)GlcNAc(b1-4)GlcNAc
How it was run: as §1

[9] = molecular target: Neu5Ac(a2-6)Gal(b1-4)GlcNAc6S
How it was run: as §1

[10] = molecular target: Neu5Ac9Ac(a2-6)Gal(b1-4)GlcNAc
How it was run: as §1

[11] = molecular target: Fuc(a1-2)Gal(b1-3)GalNAc(b1-4)[Neu5Ac(a2-3)]Gal(b1-4)Glc
How it was run: as §1

[12] = molecular target: Fuc(a1-2)Gal(b1-4)[Fuc(a1-3)]GlcNAc
How it was run: as §1

[13] = molecular target: Fuc(a1-2)Gal(b1-4)[Fuc(a1-3)]GlcNAc(b1-3)Gal(b1-4)[Fuc(a1-3)]GlcNAc(b1-3)Gal(b1-4)[Fuc(a1-3)]GlcNAc
How it was run: as §1

Fuc(b1-3)GlcNAc = molecular target: Fuc(b1-3)GlcNAc
How it was run: as §1

Gal(a1-3)Gal = molecular target: Gal(a1-3)Gal
How it was run: as §1

Gal(b1-4)Glc6S = molecular target: Gal(b1-4)Glc6S
How it was run: as §1

Gal3S6S(b1-4)GlcNAc = molecular target: Gal3S6S(b1-4)GlcNAc
How it was run: as §1

Gal6S(b1-4)Glc6S = molecular target: Gal6S(b1-4)Glc6S
How it was run: as §1

GalNAc(a1-3)GalNAc = molecular target: GalNAc(a1-3)GalNAc
How it was run: as §1

GalNAc(b1-4)GlcNAc = molecular target: GalNAc(b1-4)GlcNAc
How it was run: as §1

[14] = molecular target: Neu5Ac(a2-3)Gal(b1-3)GlcNAc
How it was run: as §1

Neu5Ac(a2-3)GalNAc = molecular target: Neu5Ac(a2-3)GalNAc
How it was run: as §1

[15] = molecular target: Neu5Gc(a2-3)Gal(b1-4)[Fuc(a1-3)]GlcNAc
How it was run: as §1

Binder | glycan array binding signal (z-score) (Fuc(a1-2)Gal(b1-3)GalNAc) | glycan array binding signal (z-score) [1] | glycan array binding signal (z-score) (Fuc(a1-2)GlcNAc) | glycan array binding signal (z-score) [2] | glycan array binding signal (z-score) [3] | glycan array binding signal (z-score) [4] | glycan array binding signal (z-score) (Gal3S(b1-4)Glc) | glycan array binding signal (z-score) (Gal3S(b1-4)GlcNAc6S) | glycan array binding signal (z-score) (Gal3S6S(b1-4)GlcNAc6S) | glycan array binding signal (z-score) [5] | glycan array binding signal (z-score) (Kdn(a2-3)Gal(b1-4)GlcNAc) | glycan array binding signal (z-score) (Man(a1-3)[Man(a1-6)]Man) | glycan array binding signal (z-score) [6] | glycan array binding signal (z-score) [7] | glycan array binding signal (z-score) [8] | glycan array binding signal (z-score) [9] | glycan array binding signal (z-score) [10] | glycan array binding signal (z-score) [11] | glycan array binding signal (z-score) [12] | glycan array binding signal (z-score) [13] | glycan array binding signal (z-score) (Fuc(b1-3)GlcNAc) | glycan array binding signal (z-score) (Gal(a1-3)Gal) | glycan array binding signal (z-score) (Gal(b1-4)Glc6S) | glycan array binding signal (z-score) (Gal3S6S(b1-4)GlcNAc) | glycan array binding signal (z-score) (Gal6S(b1-4)Glc6S) | glycan array binding signal (z-score) (GalNAc(a1-3)GalNAc) | glycan array binding signal (z-score) (GalNAc(b1-4)GlcNAc) | glycan array binding signal (z-score) [14] | glycan array binding signal (z-score) (Neu5Ac(a2-3)GalNAc) | glycan array binding signal (z-score) [15]
MMR (Homo sapiens), P22897 (protein) MRLPLLLVFASVIPGAVLLLDTRQFLIYNEDHKRCVDAVSPSAVQTAACNQDAESQKFRWVSESQIMSVAFKLCLGVPSKTDWVAITLYACDSKSEFQKWECKNDTLLGIKGEDLFFNYGNRQEKNIMLYKGSGLWSRWKIYGTTDNLCSRGYEAMYTLLGNANGATCAFPFKFENKWYADCTSAGRSDGWLWCGTTTDYDTDKLFGYCPLKFEGSESLWNKDPLTSVSYQINSKSALTWHQARKSCQQQNAELLSITEIHEQTYLTGLTSSLTSGLWIGLNSLSFNSGWQWSDRSPFRYLNWLPGSPSAEPGKSCVSLNPGKNAKWENLECVQKLGYICKKGNTTLNSFVIPSESDVPTHCPSQWWPYAGHCYKIHRDEKKIQRDALTTCRKEGGDLTSIHTIEELDFIISQLGYEPNDELWIGLNDIKIQMYFEWSDGTPVTFTKWLRGEPSHENNRQEDCVVMKGKDGYWADRGCEWPLGYICKMKSRSQGPEIVEVEKGCRKGWKKHHFYCYMIGHTLSTFAEANQTCNNENAYLTTIEDRYEQAFLTSFVGLRPEKYFWTGLSDIQTKGTFQWTIEEEVRFTHWNSDMPGRKPGCVAMRTGIAGGLWDVLKCDEKAKFVCKHWAEGVTHPPKPTTTPEPKCPEDWGASSRTSLCFKLYAKGKHEKKTWFESRDFCRALGGDLASINNKEEQQTIWRLITASGSYHKLFWLGLTYGSPSEGFTWSDGSPVSYENWAYGEPNNYQNVEYCGELKGDPTMSWNDINCEHLNNWICQIQKGQTPKPEPTPAPQDNPPVTEDGWVIYKDYQYYFSKEKETMDNARAFCKRNFGDLVSIQSESEKKFLWKYVNRNDAQSAYFIGLLISLDKKFAWMDGSKVDYVSWATGEPNFANEDENCVTMYSNSGFWNDINCGYPNAFICQRHNSSINATTVMPTMPSVPSGCKEGWNFYSNKCFKIFGFMEEERKNWQEARKACIGFGGNLVSIQNEKEQAFLTYHMKDSTFSAWTGLNDVNSEHTFLWTDGRGVHYTNWGKGYPGGRRSSLSYEDADCVVIIGGASNEAGKWMDDTCDSKRGYICQTRSDPSLTNPPATIQTDGFVKYGKSSYSLMRQKFQWHEAETYCKLHNSLIASILDPYSNAFAWLQMETSNERVWIALNSNLTDNQYTWTDKWRVRYTNWAADEPKLKSACVYLDLDGYWKTAHCNESFYFLCKRSDEIPATEPPQLPGRCPESDHTAWIPFHGHCYYIESSYTRNWGQASLECLRMGSSLVSIESAAESSFLSYRVEPLKSKTNFWIGLFRNVEGTWLWINNSPVSFVNWNTGDPSGERNDCVALHASSGFWSNIHCSSYKGYICKRPKIIDAKPTHELLTTKADTRKMDPSKPSSNVAGVVIIVILLILTGAGLAAYFFYKKRRVHLPQEGAFENTLYFNSQSSPGTSDMKDLVGNIEQNEHSVI | -0.435 | -0.234 | -0.407 | 2.96 | -0.37 | 0.283 | 3.67 | 3.5 | 3.58 | -0.453 | 0.013 | 3.57 | -0.344 | -0.439 | -0.418 | -0.155 | -0.397 | – | – | – | – | – | – | – | – | – | – | – | – | –
MIG/CXCL9 (Homo sapiens) (protein) TPVVRKGRCSCISTNQGTIHLQSLKDLKQFAPSPSCEKIEIIIATLKNGVQTCLNPDSADVKELIKKTEKQVSQKKKQKNGKKHQKKKVLKVRKSQRSRQKKTT | -0.29 | -0.383 | – | – | – | – | – | 2.28 | 5.28 | – | – | – | – | – | – | – | – | -0.193 | -0.26 | -0.37 | -0.209 | -0.114 | 0.015 | 2.35 | 2.35 | 0.274 | -0.358 | -0.037 | -0.254 | -0.288
